Test results published in publication PMC7862700, “An all-to-all approach to the identification of sequence-specific readers for epigenetic DNA modifications on cytosine”.

What was measured:
Test in all cases: DAPPL (digital affinity profiling via proximity ligation, sequencing); 10 mM Tris-HCl pH 7.5, 50 mM NaCl, 1 mM DTT, 4% glycerol, room temperature, 30 min; GST-TFs on glutathione beads, 16-mer random dsDNA library, 0.1% formaldehyde crosslink after washing; high values mean tight binding
Details in all cases: protein: recombinant; tags: N-terminal GST; dsDNA, one strand shown
[1] = biological target: T1, FLI1 (Homo sapiens, UniProt Q01543 1-452)
T1 sequence: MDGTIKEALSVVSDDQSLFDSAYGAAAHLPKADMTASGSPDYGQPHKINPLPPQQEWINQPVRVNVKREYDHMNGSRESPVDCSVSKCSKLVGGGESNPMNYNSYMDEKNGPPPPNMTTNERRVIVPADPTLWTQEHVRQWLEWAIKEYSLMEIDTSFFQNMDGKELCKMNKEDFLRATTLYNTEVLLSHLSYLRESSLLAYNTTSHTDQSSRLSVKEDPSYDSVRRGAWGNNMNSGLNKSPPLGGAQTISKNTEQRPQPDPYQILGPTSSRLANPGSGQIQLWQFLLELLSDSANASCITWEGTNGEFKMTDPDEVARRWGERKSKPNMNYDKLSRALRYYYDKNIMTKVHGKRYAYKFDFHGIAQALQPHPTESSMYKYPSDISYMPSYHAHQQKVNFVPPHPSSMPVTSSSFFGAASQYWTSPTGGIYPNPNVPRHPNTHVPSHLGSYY
Method in brief: (§1)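 Binding signal is each hexamer's read frequency for a factor divided by its frequency in the tag-only sample. The factors were GST-fused human transcription factors from yeast, captured on glutathione beads, DNA-barcoded and pooled with that sample. Pools were incubated with 200 nmole of a random double-stranded 16-mer DNA library in Tris/NaCl/DTT/glycerol buffer at room temperature for 30 min, then washed, crosslinked with 0.1% formaldehyde, proximity-ligated with BsaI/T4 ligase (1 h, 37 °C), PCR-amplified and sequenced on an Illumina NextSeq500.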

[2] = biological target: T2, ELK1 (Homo sapiens, UniProt P19419 1-428)
T2 sequence: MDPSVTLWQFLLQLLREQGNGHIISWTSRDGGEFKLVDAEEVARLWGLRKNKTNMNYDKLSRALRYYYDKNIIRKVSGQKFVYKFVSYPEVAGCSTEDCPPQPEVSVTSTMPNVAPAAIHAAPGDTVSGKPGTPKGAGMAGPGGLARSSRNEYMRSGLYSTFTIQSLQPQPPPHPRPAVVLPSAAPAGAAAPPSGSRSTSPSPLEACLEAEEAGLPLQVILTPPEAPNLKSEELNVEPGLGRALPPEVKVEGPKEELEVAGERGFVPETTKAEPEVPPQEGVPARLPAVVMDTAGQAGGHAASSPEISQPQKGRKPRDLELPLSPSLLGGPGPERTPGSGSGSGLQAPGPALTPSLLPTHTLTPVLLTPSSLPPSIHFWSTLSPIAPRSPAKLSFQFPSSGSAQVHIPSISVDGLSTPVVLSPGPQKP
Method in brief: as §1

[3] = biological target: T3, GABPA (Homo sapiens, UniProt Q06546 1-454)
T3 sequence: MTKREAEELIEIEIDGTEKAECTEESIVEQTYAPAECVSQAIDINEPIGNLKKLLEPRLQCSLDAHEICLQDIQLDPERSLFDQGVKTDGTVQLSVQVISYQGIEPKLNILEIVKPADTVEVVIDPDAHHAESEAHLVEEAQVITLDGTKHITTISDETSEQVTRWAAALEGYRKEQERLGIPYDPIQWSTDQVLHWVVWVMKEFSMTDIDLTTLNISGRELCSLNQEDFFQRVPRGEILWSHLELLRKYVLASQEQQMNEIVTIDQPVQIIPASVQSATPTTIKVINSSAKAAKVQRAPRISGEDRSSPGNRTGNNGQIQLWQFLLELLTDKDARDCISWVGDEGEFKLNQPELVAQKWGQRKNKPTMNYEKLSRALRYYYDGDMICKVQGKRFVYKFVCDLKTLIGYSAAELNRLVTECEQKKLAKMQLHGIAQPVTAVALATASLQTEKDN
Method in brief: as §1

[4] = biological target: T4, ERG (Homo sapiens, UniProt P11308 1-479)
T4 sequence: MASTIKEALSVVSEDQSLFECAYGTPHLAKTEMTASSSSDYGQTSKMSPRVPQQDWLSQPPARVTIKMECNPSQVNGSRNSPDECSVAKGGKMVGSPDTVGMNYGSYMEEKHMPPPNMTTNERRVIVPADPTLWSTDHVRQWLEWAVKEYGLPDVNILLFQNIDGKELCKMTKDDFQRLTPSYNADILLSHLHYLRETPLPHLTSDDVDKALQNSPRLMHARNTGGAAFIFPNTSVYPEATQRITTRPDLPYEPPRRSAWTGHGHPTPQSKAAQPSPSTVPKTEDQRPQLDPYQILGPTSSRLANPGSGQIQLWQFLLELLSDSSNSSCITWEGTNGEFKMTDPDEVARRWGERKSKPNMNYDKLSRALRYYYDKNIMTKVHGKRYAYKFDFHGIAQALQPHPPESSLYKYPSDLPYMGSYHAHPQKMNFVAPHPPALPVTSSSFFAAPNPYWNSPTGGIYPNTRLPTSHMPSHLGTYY
Method in brief: as §1

[5] = biological target: ELF1 (Homo sapiens, UniProt P32519 1-619)
Sequence of ELF1 (P32519 whole entry): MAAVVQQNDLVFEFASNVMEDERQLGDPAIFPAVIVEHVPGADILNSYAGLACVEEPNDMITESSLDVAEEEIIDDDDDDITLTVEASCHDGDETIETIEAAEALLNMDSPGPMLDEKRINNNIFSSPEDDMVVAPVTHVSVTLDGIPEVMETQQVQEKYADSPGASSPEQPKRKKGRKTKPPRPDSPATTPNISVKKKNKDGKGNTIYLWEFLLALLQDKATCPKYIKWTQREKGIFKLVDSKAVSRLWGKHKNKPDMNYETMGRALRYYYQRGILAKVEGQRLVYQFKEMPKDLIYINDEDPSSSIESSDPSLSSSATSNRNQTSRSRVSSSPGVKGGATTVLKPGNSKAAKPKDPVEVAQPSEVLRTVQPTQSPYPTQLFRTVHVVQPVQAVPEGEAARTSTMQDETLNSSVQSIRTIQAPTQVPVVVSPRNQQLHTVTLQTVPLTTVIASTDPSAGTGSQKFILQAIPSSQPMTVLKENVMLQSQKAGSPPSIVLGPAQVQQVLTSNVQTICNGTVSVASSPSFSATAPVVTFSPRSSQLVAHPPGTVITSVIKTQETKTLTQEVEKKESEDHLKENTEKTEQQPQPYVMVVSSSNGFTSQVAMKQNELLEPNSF
Method in brief: as §1

[6] = biological target: T5, EHF (Homo sapiens, UniProt Q9NZC4 1-300)
T5 sequence: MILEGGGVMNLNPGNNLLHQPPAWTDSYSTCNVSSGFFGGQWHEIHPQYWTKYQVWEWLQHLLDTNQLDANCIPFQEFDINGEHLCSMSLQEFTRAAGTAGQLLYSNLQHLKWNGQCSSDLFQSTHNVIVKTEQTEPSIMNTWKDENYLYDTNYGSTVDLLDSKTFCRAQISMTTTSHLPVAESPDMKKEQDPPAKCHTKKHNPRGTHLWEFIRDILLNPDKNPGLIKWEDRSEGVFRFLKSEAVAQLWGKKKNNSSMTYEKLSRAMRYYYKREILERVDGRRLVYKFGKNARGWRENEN
Method in brief: as §1

[7] = biological target: SPI1 (Homo sapiens, UniProt P17947 1-270)
Method in brief: as §1

[8] = biological target: SPIB (Homo sapiens, UniProt Q01892 1-262)
Sequence of SPIB (Q01892 whole entry): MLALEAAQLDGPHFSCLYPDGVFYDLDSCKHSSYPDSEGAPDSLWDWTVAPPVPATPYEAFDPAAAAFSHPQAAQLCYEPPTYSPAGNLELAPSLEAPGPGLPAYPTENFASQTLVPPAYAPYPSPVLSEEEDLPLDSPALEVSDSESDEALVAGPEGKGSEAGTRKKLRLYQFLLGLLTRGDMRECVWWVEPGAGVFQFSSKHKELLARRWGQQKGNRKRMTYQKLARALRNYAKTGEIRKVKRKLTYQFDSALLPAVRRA
Method in brief: as §1

[9] = biological target: T6, ELK3 (Homo sapiens, UniProt P41970 1-407)
T6 sequence: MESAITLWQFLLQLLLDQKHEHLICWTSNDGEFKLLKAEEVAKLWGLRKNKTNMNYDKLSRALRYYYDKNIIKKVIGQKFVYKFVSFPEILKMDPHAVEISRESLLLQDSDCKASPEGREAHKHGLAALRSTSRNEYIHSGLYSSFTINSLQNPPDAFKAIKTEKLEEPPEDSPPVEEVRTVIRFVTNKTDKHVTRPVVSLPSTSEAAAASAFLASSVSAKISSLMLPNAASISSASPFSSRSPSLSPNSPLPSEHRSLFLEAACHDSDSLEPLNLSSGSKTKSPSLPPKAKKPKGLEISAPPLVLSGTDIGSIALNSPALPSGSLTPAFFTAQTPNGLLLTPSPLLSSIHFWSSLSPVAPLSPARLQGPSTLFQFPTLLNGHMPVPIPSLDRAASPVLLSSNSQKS
Method in brief: as §1

Sequence | binding signal [1] | binding signal [2] | binding signal [3] | binding signal [4] | binding signal [5] | binding signal [6] | binding signal [7] | binding signal [8] | binding signal [9]
AGCTTA | 1.06 fold enrichment (6-mer frequency, TF over GST control) | 1.12 fold enrichment (6-mer frequency, TF over GST control) | 1.12 fold enrichment (6-mer frequency, TF over GST control) | 1.13 fold enrichment (6-mer frequency, TF over GST control) | 1.11 fold enrichment (6-mer frequency, TF over GST control) | 1.1 fold enrichment (6-mer frequency, TF over GST control) | 1.14 fold enrichment (6-mer frequency, TF over GST control) | 1.21 fold enrichment (6-mer frequency, TF over GST control) | 1.11 fold enrichment (6-mer frequency, TF over GST control)
AATCCC | 1.36 fold enrichment (6-mer frequency, TF over GST control) | 1.36 fold enrichment (6-mer frequency, TF over GST control) | 1.38 fold enrichment (6-mer frequency, TF over GST control) | 1.42 fold enrichment (6-mer frequency, TF over GST control) | 1.35 fold enrichment (6-mer frequency, TF over GST control) | 1.39 fold enrichment (6-mer frequency, TF over GST control) | 1.26 fold enrichment (6-mer frequency, TF over GST control) | 1.32 fold enrichment (6-mer frequency, TF over GST control) | 1.13 fold enrichment (6-mer frequency, TF over GST control)
TTTCAC | 1.39 fold enrichment (6-mer frequency, TF over GST control) | 1.34 fold enrichment (6-mer frequency, TF over GST control) | 1.37 fold enrichment (6-mer frequency, TF over GST control) | 1.33 fold enrichment (6-mer frequency, TF over GST control) | 1.43 fold enrichment (6-mer frequency, TF over GST control) | 1.3 fold enrichment (6-mer frequency, TF over GST control) | 1.34 fold enrichment (6-mer frequency, TF over GST control) | 1.27 fold enrichment (6-mer frequency, TF over GST control) | 1.39 fold enrichment (6-mer frequency, TF over GST control)
TCCAAC | 1.22 fold enrichment (6-mer frequency, TF over GST control) | 1.24 fold enrichment (6-mer frequency, TF over GST control) | 1.22 fold enrichment (6-mer frequency, TF over GST control) | 1.16 fold enrichment (6-mer frequency, TF over GST control) | 1.25 fold enrichment (6-mer frequency, TF over GST control) | 1.23 fold enrichment (6-mer frequency, TF over GST control) | 1.18 fold enrichment (6-mer frequency, TF over GST control) | 1.16 fold enrichment (6-mer frequency, TF over GST control) | 1.21 fold enrichment (6-mer frequency, TF over GST control)
ACGCTA | 1.14 fold enrichment (6-mer frequency, TF over GST control) | 1.18 fold enrichment (6-mer frequency, TF over GST control) | 1.14 fold enrichment (6-mer frequency, TF over GST control) | 1.2 fold enrichment (6-mer frequency, TF over GST control) | 1.15 fold enrichment (6-mer frequency, TF over GST control) | 1.1 fold enrichment (6-mer frequency, TF over GST control) | 1.19 fold enrichment (6-mer frequency, TF over GST control) | 1.07 fold enrichment (6-mer frequency, TF over GST control) | 1.27 fold enrichment (6-mer frequency, TF over GST control)
CTTCAG | 1.34 fold enrichment (6-mer frequency, TF over GST control) | 1.25 fold enrichment (6-mer frequency, TF over GST control) | 1.3 fold enrichment (6-mer frequency, TF over GST control) | 1.32 fold enrichment (6-mer frequency, TF over GST control) | 1.36 fold enrichment (6-mer frequency, TF over GST control) | 1.34 fold enrichment (6-mer frequency, TF over GST control) | 1.29 fold enrichment (6-mer frequency, TF over GST control) | 1.28 fold enrichment (6-mer frequency, TF over GST control) | 1.34 fold enrichment (6-mer frequency, TF over GST control)
TTATCC | 1.47 fold enrichment (6-mer frequency, TF over GST control) | 1.39 fold enrichment (6-mer frequency, TF over GST control) | 1.37 fold enrichment (6-mer frequency, TF over GST control) | 1.43 fold enrichment (6-mer frequency, TF over GST control) | 1.31 fold enrichment (6-mer frequency, TF over GST control) | 1.52 fold enrichment (6-mer frequency, TF over GST control) | 1.41 fold enrichment (6-mer frequency, TF over GST control) | 1.54 fold enrichment (6-mer frequency, TF over GST control) | 1.5 fold enrichment (6-mer frequency, TF over GST control)
ATGCGC | 1.15 fold enrichment (6-mer frequency, TF over GST control) | 1.18 fold enrichment (6-mer frequency, TF over GST control) | 1.18 fold enrichment (6-mer frequency, TF over GST control) | 1.18 fold enrichment (6-mer frequency, TF over GST control) | 1.1 fold enrichment (6-mer frequency, TF over GST control) | 1.17 fold enrichment (6-mer frequency, TF over GST control) | 1.11 fold enrichment (6-mer frequency, TF over GST control) | 1.21 fold enrichment (6-mer frequency, TF over GST control) | 1.08 fold enrichment (6-mer frequency, TF over GST control)
